{"source": "PubChem BioAssay (Tox21)", "target": "KiSS-1 receptor (Homo sapiens) (UniProt Q969F8)", "sequence (Q969F8 whole entry, looked up)": "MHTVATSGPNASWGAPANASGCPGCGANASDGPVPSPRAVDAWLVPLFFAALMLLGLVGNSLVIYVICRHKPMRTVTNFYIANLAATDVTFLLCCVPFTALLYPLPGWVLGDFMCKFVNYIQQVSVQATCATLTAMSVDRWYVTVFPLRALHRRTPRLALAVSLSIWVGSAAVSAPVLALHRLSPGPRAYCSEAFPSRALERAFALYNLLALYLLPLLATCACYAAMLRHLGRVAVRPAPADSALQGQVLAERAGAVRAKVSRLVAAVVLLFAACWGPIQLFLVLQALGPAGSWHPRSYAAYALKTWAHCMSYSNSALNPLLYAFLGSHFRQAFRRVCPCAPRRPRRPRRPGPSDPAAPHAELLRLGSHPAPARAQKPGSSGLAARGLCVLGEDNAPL", "test": "Human kisspeptin (KISS1R) small molecule agonists, calcium flux assay in KISS1R-HEK293 cells (AID 1920064)", "how_it_was_run": "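After overnight (18 h) culture at 37 C/5% CO2, human KISS1R-HEK293 cells received calcium dye for 1 h, then test compound; emission at 540 nm (excitation 480 nm) was tracked for 3 min.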", "note": "Unmarked numbers belong to inactive results. The source made the active and inactive calls. Calls follow the shape of the dose curve; as a rule, active = well fitted activation curve with a large enough effect in the repeat runs; inconclusive = weak or mixed curves; inactive = flat fitted curve, though single readings scatter. % is scaled to controls: 0 for no effect and ±100 for the full control effect."}
{"smiles": "Cc1ccnc(N)c1", "values": [{"measurement": "outcome", "value": "inactive"}]}
{"smiles": "NC(=O)NC(=O)Cc1ccccc1", "values": [{"measurement": "outcome", "value": "inactive"}]}
{"smiles": "Nc1ccc(C(=O)O)c(O)c1", "values": [{"measurement": "outcome", "value": "inactive"}]}
{"smiles": "CN1CCC(=C2c3ccccc3CCc3sccc32)CC1", "values": [{"measurement": "outcome", "value": "inactive"}]}
{"smiles": "CN(C)C/C=C(/c1ccc(Br)cc1)c1cccnc1", "values": [{"measurement": "outcome", "value": "inactive"}]}
{"smiles": "COc1cc(OC)cc(OC)c1", "values": [{"measurement": "outcome", "value": "inactive"}]}
{"smiles": "CCCCC/C=C/CC(=O)OC", "values": [{"measurement": "outcome", "value": "inactive"}]}
{"smiles": "CC(C)(C)NCC(O)COc1cccc2c1CCC(=O)N2", "note": "(configuration not stated)", "values": [{"measurement": "outcome", "value": "inactive"}]}
{"smiles": "O=C(OCC1(COC(=O)c2cccnc2)CCCC(COC(=O)c2cccnc2)(COC(=O)c2cccnc2)C1O)c1cccnc1", "values": [{"measurement": "outcome", "value": "inactive"}]}
{"smiles": "Nc1nc(-c2ccccc2)c(Br)c(=O)[nH]1", "values": [{"measurement": "outcome", "value": "inactive"}]}
{"smiles": "N#CSCC(=O)O", "values": [{"measurement": "outcome", "value": "inactive"}]}
{"smiles": "CC(C)Cn1cnc2c(N)nc3ccccc3c21", "values": [{"measurement": "activation", "value": "1.32% [at 15.8 µM]"}]}
{"smiles": "CCO[Si](OCC)(OCC)OCC", "values": [{"measurement": "outcome", "value": "inactive"}]}
{"smiles": "c1cnc2c(n1)CCCC2", "values": [{"measurement": "outcome", "value": "inactive"}]}
{"smiles": "Oc1ccc(Oc2ccccc2)cc1", "values": [{"measurement": "outcome", "value": "inactive"}]}
{"smiles": "CCCCCCCCCCCCCOP(=O)(O)O", "values": [{"measurement": "outcome", "value": "inactive"}]}
{"smiles": "O=NN(CCCl)C(=O)NC1CCCCC1", "values": [{"measurement": "outcome", "value": "inactive"}]}
{"smiles": "CC(=O)NO", "values": [{"measurement": "outcome", "value": "inactive"}]}
{"smiles": "ONc1ccccc1", "values": [{"measurement": "outcome", "value": "inactive"}]}
{"smiles": "COc1ccc2c(c1)c(CC(=O)OCC(=O)O)c(C)n2C(=O)c1ccc(Cl)cc1", "values": [{"measurement": "outcome", "value": "inactive"}]}
{"smiles": "C1=CCCC1", "values": [{"measurement": "outcome", "value": "inactive"}]}
{"smiles": "CCCCCCCC/C=C\\CCCCCCCC(=O)OC[C@@H](O)[C@H]1OC[C@H](O)[C@H]1O", "values": [{"measurement": "outcome", "value": "inactive"}]}
{"smiles": "Cc1occc1C(=O)Nc1ccc(C(=O)N2CCC(F)(F)/C(=C\\C(=O)N3CCC(N4CCCCC4)CC3)c3ccccc32)cc1", "values": [{"measurement": "outcome", "value": "inactive"}]}
{"smiles": "C[C@@H]1C[C@H]2[C@@H]3CCC4=CC(=O)C=C[C@]4(C)[C@@]3(F)[C@@H](O)C[C@]2(C)[C@@]1(O)C(=O)CO", "values": [{"measurement": "outcome", "value": "inactive"}]}
{"smiles": "CC(CO)(CO)C(=O)O", "values": [{"measurement": "outcome", "value": "inactive"}]}
{"smiles": "COc1cc2c(cc1OC)C(=O)CC2", "values": [{"measurement": "outcome", "value": "inactive"}]}
{"smiles": "Cc1c(Cl)cccc1Nc1ccccc1C(=O)O", "values": [{"measurement": "outcome", "value": "inactive"}]}
{"smiles": "O=C1c2ccccc2S(=O)(=O)N1CCCCN1CCN(c2ncccn2)CC1", "values": [{"measurement": "outcome", "value": "inactive"}]}
{"smiles": "CN(C)CCOC1=Cc2ccccc2Sc2ccc(Cl)cc21", "values": [{"measurement": "outcome", "value": "inactive"}]}
{"smiles": "CCOC(=O)c1ccc(NC(=O)CN2CCCCC2)cc1", "values": [{"measurement": "outcome", "value": "inactive"}]}
{"smiles": "C=CC(=O)O", "values": [{"measurement": "outcome", "value": "inactive"}]}
{"smiles": "CN=C(NC#N)NCCSCc1csc(N=C(N)N)n1", "values": [{"measurement": "outcome", "value": "inactive"}]}
{"smiles": "O=c1c(O)c(-c2ccc(O)cc2O)oc2cc(O)cc(O)c12", "values": [{"measurement": "outcome", "value": "inactive"}]}
{"smiles": "CC(C)NCC(O)c1ccc2ccccc2c1", "note": "(configuration not stated)", "values": [{"measurement": "outcome", "value": "inactive"}]}
{"smiles": "CCCN(CCC)c1c([N+](=O)[O-])cc(C(F)(F)F)c(N)c1[N+](=O)[O-]", "values": [{"measurement": "outcome", "value": "inactive"}]}
{"smiles": "NC1CCN(c2nc3c(cc2F)c(=O)c(C(=O)O)cn3-c2ccc(F)cc2F)C1", "note": "(configuration not stated)", "values": [{"measurement": "outcome", "value": "inactive"}]}
{"smiles": "N#Cc1ccc(CC(=O)c2cccc(C(F)(F)F)c2)cc1", "values": [{"measurement": "outcome", "value": "inactive"}]}
{"smiles": "Cc1cc(=O)[nH]c(=O)[nH]1", "values": [{"measurement": "outcome", "value": "inactive"}]}
{"smiles": "CCC(C)(C)C(=O)O", "values": [{"measurement": "outcome", "value": "inactive"}]}
{"smiles": "C=C[Si](C)(C)O[Si](C)(C)C=C", "values": [{"measurement": "outcome", "value": "inactive"}]}
{"smiles": "O=C(O)c1ccccc1C(=O)Nc1ccc(S(=O)(=O)Nc2nccs2)cc1", "values": [{"measurement": "outcome", "value": "inactive"}]}
{"smiles": "CC/C=C\\CCOC(=O)c1ccccc1", "values": [{"measurement": "outcome", "value": "inactive"}]}
